This note sets out measurements from article PMC4336329 (PLoS ONE, 2015).

About 14,000 (4.5%) of roughly 310,000 compounds showed an effect of 50% or more. Effects have a minus sign here. The entries come from a sample that favours strong results as a whole.
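Note: peak tail current of the secondary pulse compared with the same well before compound.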

In the assay the target is human ether-à-go-go-related gene (hERG) potassium channel (human, UniProt Q12809). As to the kind of experiment: primary screen, population patch clamp on CHO cells stably expressing hERG; higher = less effect of the substance.
Chain of human ether-à-go-go-related gene (hERG) potassium channel (Q12809 whole entry, looked up): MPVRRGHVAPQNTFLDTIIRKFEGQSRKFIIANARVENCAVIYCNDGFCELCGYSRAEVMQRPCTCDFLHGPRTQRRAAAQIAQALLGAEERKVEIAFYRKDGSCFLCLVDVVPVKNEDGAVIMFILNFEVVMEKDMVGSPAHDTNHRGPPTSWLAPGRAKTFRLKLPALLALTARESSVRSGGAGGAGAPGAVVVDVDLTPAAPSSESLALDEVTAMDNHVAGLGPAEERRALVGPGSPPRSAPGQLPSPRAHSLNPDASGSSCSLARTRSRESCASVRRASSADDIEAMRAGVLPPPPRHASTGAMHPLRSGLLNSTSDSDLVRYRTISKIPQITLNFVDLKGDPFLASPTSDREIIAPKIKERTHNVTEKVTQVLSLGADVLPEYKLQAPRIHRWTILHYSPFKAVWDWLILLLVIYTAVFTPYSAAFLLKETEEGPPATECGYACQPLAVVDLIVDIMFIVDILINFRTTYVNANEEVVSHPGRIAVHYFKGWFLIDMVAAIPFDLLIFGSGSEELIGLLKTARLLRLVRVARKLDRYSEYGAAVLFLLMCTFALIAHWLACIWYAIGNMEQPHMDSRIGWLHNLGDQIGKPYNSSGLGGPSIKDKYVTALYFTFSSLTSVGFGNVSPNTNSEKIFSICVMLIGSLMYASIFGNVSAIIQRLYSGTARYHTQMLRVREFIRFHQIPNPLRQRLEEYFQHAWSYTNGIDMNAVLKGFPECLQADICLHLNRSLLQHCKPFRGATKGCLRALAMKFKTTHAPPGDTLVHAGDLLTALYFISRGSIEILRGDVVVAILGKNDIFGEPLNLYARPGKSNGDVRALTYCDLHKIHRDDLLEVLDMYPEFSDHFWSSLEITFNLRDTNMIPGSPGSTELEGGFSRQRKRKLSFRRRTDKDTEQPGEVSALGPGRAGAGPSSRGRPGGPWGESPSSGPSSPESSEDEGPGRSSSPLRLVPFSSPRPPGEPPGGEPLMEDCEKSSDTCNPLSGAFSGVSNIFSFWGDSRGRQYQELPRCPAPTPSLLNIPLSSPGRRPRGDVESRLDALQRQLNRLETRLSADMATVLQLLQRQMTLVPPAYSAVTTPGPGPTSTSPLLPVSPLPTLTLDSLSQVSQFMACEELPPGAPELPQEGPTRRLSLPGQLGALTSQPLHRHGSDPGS
Take `COc1cccc(-n2c(Cc3cc(=O)[nH]c(=O)[nH]3)nnc2SCC(=O)N2CCCCCC2)c1`: the “hERG current change (%, negative = inhibition) at 10uM” value is recorded as 0.34%.

On to `Cc1c(CCC(=O)O)c(=O)oc2cc3occ(-c4ccccc4)c3cc12`, for which the “hERG current change (%, negative = inhibition) at 10uM” value is -27.8%.

In the case of `CC(C)n1c(=N)c(C(=O)NCCc2ccccc2)cc2c(=O)n3ccccc3nc21`, the “hERG current change (%, negative = inhibition) at 10uM” value is on record as -75.1%.

Take `Br.COc1ccccc1N1CCN(CCCCN2C(=O)c3ccccc3C2=O)CC1`: the “hERG current change (%, negative = inhibition) at 10uM” value is recorded as -53.5%.

Consider `O=C(c1ccc(-n2cncn2)c([N+](=O)[O-])c1)N1CCN(S(=O)(=O)c2ccc(Br)cc2)CC1`, for which the “hERG current change (%, negative = inhibition) at 10uM” value is -67.5%.

Consider `NC(=O)C1(N2CCCCC2)CCN(Cc2ccc(F)cc2)CC1`, for which the “hERG current change (%, negative = inhibition) at 10uM” value worked out at -6.92%.

On to `Cc1cc(Cl)ccc1OCCCC(=O)N/N=C/c1cccc([N+](=O)[O-])c1`, for which the “hERG current change (%, negative = inhibition) at 10uM” value is listed as 22.2%.

For the compound `COc1ccc(N2C3=[N+](CC2(C)O)c2ccccc2CC3)cc1.[Br-]` (centres unmarked), the “hERG current change (%, negative = inhibition) at 10uM” value is -44.3%.

For `COc1ccc(NC(=O)N2CCC(C(=O)c3ccc(F)cc3)CC2)cc1`, the “hERG current change (%, negative = inhibition) at 10uM” value came to -18.6%.

On to `Cc1ccc[n+](CC(=O)Nc2ccc(C)c(C)c2)c1.[Cl-]`, for which the “hERG current change (%, negative = inhibition) at 10uM” value turned out to be 10.4%.

With `COc1cccc(NC(C)=[N+](C)CCNS(=O)(=O)c2ccc(Cl)cc2)c1.[I-]`, the “hERG current change (%, negative = inhibition) at 10uM” value is reported as -64.4%.

With `CCOc1cc(C(=O)Nc2ccc([N+](=O)[O-])cn2)cc(OCC)c1OCC`, the “hERG current change (%, negative = inhibition) at 10uM” value is -29%.

For the compound `Cc1cccc(CN(C)CCc2ccccn2)c1`, the “hERG current change (%, negative = inhibition) at 10uM” value is given as -15.3%.

With `CCOc1ccc(-c2cnc3ccccc3n2)cc1`, the “hERG current change (%, negative = inhibition) at 10uM” value was 14.3%.

Consider `CCCc1nc2ccccc2c(C(=O)O)c1CC`, for which the “hERG current change (%, negative = inhibition) at 10uM” value is on record as 1.82%.

Consider `CC(NS(=O)(=O)c1ccc(Cl)cc1)C(=O)NCCC1=CCCCC1` (centres unmarked), for which the “hERG current change (%, negative = inhibition) at 10uM” value is -5.41%.

Consider `O=C(NCCCN1CCCC1=O)c1cccc(Oc2ccccc2)c1`, for which the “hERG current change (%, negative = inhibition) at 10uM” value is 10.5%.

As to `CCN(/C(N)=N/c1nc(C)cc(C)n1)c1ccccc1`, the “hERG current change (%, negative = inhibition) at 10uM” value is recorded as -6.01%.

Turning to `COC/C=C/C1=CC2=CC(=O)C(C)(OC(=O)c3cnc4ccccc4n3)C(=O)C2=CN1c1ccc(OC)cc1` (centres unmarked), the “hERG current change (%, negative = inhibition) at 10uM” value amounted to -4.95%.

Take `O=C(O)c1ccc(-n2nnnc2SCc2cccc(Br)c2)cc1`: the “hERG current change (%, negative = inhibition) at 10uM” value is listed as 13.2%.

`CC(=O)c1cnc(N(C)C)s1`: the “hERG current change (%, negative = inhibition) at 10uM” value was 10%.

Consider `CCOc1cccc(OCCNC2CCCC2)c1.O=C(O)C(=O)O`, for which the “hERG current change (%, negative = inhibition) at 10uM” value turned out to be 5.28%.

Regarding `CCCn1c2ccccc2c2cnn(CC(=O)NCCCN3CCCC(C)C3)c(=O)c21` (centres unmarked), the “hERG current change (%, negative = inhibition) at 10uM” value is recorded as -70.8%.

`Cc1c(C(=O)N(Cc2ccccc2)Cc2cccs2)cnn1-c1ccc(Cl)cc1`: the “hERG current change (%, negative = inhibition) at 10uM” value was -3.32%.

`O=C(COc1ccc2c(c1)C(=O)CC1(CCCCC1)O2)NCc1ccccn1`: the “hERG current change (%, negative = inhibition) at 10uM” value was -33.9%.

For the compound `CS(=O)(=O)N(Cc1ccccc1)c1ccccc1C(=O)N1CCN(c2ccccc2)CC1`, the “hERG current change (%, negative = inhibition) at 10uM” value was -46.6%.

On to `CC(=O)N1c2c(cc(Br)cc2S(=O)(=O)NCC2COc3ccccc3O2)CC1C` (centres unmarked), for which the “hERG current change (%, negative = inhibition) at 10uM” value is on record as -44.5%.

Consider `Br.CN(/N=C/c1ccncc1)C1=NCCN1`, for which the “hERG current change (%, negative = inhibition) at 10uM” value amounted to 5.06%.

As to `CN(C)c1ccc(C(c2ccc(N(C)C)cc2)c2ccc([N+](=O)[O-])cc2)cc1`, the “hERG current change (%, negative = inhibition) at 10uM” value worked out at 3.74%.

With `Cl.OC(COc1ccc(Br)cc1)CN1CCOCC1` (centres unmarked), the “hERG current change (%, negative = inhibition) at 10uM” value is given as -0.178%.

Consider `CC(C)N1C(=O)CCC1C(=O)N1CCC(Cc2ccccc2)CC1` (centres unmarked), for which the “hERG current change (%, negative = inhibition) at 10uM” value was -25.3%.

For `COc1ccc(NC(=O)N2CCN(c3cccc(C(F)(F)F)c3)CC2)cc1`, the “hERG current change (%, negative = inhibition) at 10uM” value is reported as -1.89%.

As for `CCOC(=O)C1CCN(C/C=C/c2ccccc2[N+](=O)[O-])CC1`, the “hERG current change (%, negative = inhibition) at 10uM” value was -70.2%.

Regarding `O=C(NCCc1ccc(F)cc1)c1cc([N+](=O)[O-])ccc1N1CCOCC1`, the “hERG current change (%, negative = inhibition) at 10uM” value was -71.4%.

With `COc1ccc(C[C@H]2NC[C@H](O)[C@H]2OC(C)=O)cc1`, the “hERG current change (%, negative = inhibition) at 10uM” value turned out to be 5.98%.

For `O=C(Nc1ccc(Cl)c(Cl)c1)N(Cc1cccnc1)Cc1ccco1`, the “hERG current change (%, negative = inhibition) at 10uM” value is listed as -73.7%.

Consider `Cc1cccc(-n2c(SCC(=O)NC3CCCC3)nnc2-c2ccoc2C)c1`, for which the “hERG current change (%, negative = inhibition) at 10uM” value is reported as -83.2%.

`Cc1ccc(F)c(NC(=O)C2CCCCC2C(=O)O)c1` (centres unmarked): the “hERG current change (%, negative = inhibition) at 10uM” value is listed as 8.23%.

As for `Clc1ccc(/C=N/Nc2nn[nH]n2)cc1`, the “hERG current change (%, negative = inhibition) at 10uM” value stood at 12.6%.

With `CC1(CCc2ccccc2)NC(=O)N(CC(=O)N2CC(=O)Nc3ccccc32)C1=O` (centres unmarked), the “hERG current change (%, negative = inhibition) at 10uM” value is recorded as 7.19%.

As to `Cc1cc(C(=O)NC2CCCN(Cc3ccc(Cl)cc3)C2)c(C)o1` (centres unmarked), the “hERG current change (%, negative = inhibition) at 10uM” value was -11.9%.

Turning to `CCCCCc1n[nH]c2c1CCCC2`, the “hERG current change (%, negative = inhibition) at 10uM” value is 15.6%.

Regarding `ON1C2CCCCC2N(O)C1c1ccccc1F` (centres unmarked), the “hERG current change (%, negative = inhibition) at 10uM” value is listed as 16.7%.

In the case of `CCN(CC)CCCNC(=O)c1cc(Sc2nnc(C)s2)nc2ccccc12`, the “hERG current change (%, negative = inhibition) at 10uM” value is -40.4%.

As for `O=C1CC(c2ccc(F)cc2)CC(O)=C1C=NCCN1CCNCC1` (centres unmarked), the “hERG current change (%, negative = inhibition) at 10uM” value was 6.09%.

Take `N#Cc1nc(COc2ccc(F)cc2)oc1N1CCCC1`: the “hERG current change (%, negative = inhibition) at 10uM” value was found to be -46.7%.

In the case of `CCOC(=O)c1c(NC(=O)CSc2nnc(CNC(=O)c3ccco3)n2C)sc2c1CCC2`, the “hERG current change (%, negative = inhibition) at 10uM” value is -50.1%.

On to `COc1ccc(C(=O)NC2CC2)cc1OC1CCN(Cc2ccc(Cl)cc2)CC1`, for which the “hERG current change (%, negative = inhibition) at 10uM” value was -78.8%.

As for `O=C(O)C1CCN(C(=O)Cc2ccccc2)CC1`, the “hERG current change (%, negative = inhibition) at 10uM” value is recorded as 6.27%.

Regarding `O=C(CCc1ccccc1)NCCCN1CCOCC1`, the “hERG current change (%, negative = inhibition) at 10uM” value was found to be 12.3%.
